Results from PubChem BioAssay (NCI).
Compounds without any hit were thinned out: in the full panel of roughly 83,000, 20% have a hit.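 Assay: single dose, 48 h. Readout: percent growth (0 = no net growth; negative = cell death). Active: <10.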 Calls of active or inactive are those of the source.

Tested on: MDA-MB-468 breast
Test: NCI-60 one-dose screen, 48 h (100 = growth as untreated, 0 = no growth, -100 = all killed)
Details: 10 µM unless noted

Question: How did the growth turn out when `O=C1CSC(c2ccccc2Cl)N1c1nnc(Cn2nnc3ccccc32)o1` (stereo not given) was run?
Answer: Its growth is 82.7% (inactive).

Question: For `CCc1ccccc1-n1c(-c2ccc(Cl)cc2)cc(-c2ccc(Cl)cc2)c(C#N)c1=O`, which growth is on record?
Answer: The growth was 87.6% (inactive).

Question: For `Cc1cc2ncc(-c3cc4ccccc4c(N4CCN(C)CC4)n3)nc2cc1C`, which growth is on record?
Answer: The growth was -76.6% (active).

Question: How did the growth turn out when `CCN(CC)S(=O)(=O)c1ccc(-c2nc(C(Cl)Cl)nc3cc(-c4ccc(F)cc4)nn23)cc1` was run?
Answer: Its growth is -31.9% (active).

Question: Which growth does the source give for `COc1ccccc1-n1c(-c2cc(O)ccc2C)cn2c3c(=O)[nH]c(=O)n(C)c3nc12` here?
Answer: Its growth is 92.3% (inactive).

Question: How did the growth turn out when `Cc1ccc(/C(N)=N/C(N)=N/c2nc3ccccc3s2)cc1` was run?
Answer: The growth was 88.8% (inactive).

Question: `CC1(C)NCCC[C@]2(C)[C@H]3CC[C@H]4[C@H]5[C@H](C(=O)/C=C/c6cccnc6)CCC[C@]5(CO)CC[C@@]4(C)[C@]3(C)CC[C@@H]12` was tested. Which growth did it give?
Answer: The growth was -12.6% (active).

Question: For `N#Cc1c(-c2ccccc2)nc(SCC2CO2)nc1N1CCOCC1` (stereo not given), which growth is on record?
Answer: Its growth is 55.9% (inactive).

Question: For `CC(=O)c1c(C)[nH]c(-c2nc3ccc(N4CCN(C)CC4)cc3[nH]2)c1-c1ccc(OCC2CCOCC2)cc1`, which growth is on record?
Answer: The growth was 11.4% (inactive).

Question: For `CNc1cc(C(=O)O)nc(NC)n1`, which growth is on record?
Answer: The growth was 95.5% (inactive).

Question: How did the growth turn out when `CCN1C(=O)N(CC)C2C1NN=c1s/c(=C\c3cccnc3)c(=O)n12` (stereo not given) was run?
Answer: The growth was 23.3% (inactive).

Question: Which growth does the source give for `C=C(C)[C@@H]1CC[C@]2(C(=O)N3CCN(C)CC3)CC[C@]3(C)[C@H](CC[C@@H]4[C@@]5(C)C/C(=C/c6ccncc6)[C@H](O)C(C)(C)[C@@H]5CC[C@]43C)[C@@H]12` here?
Answer: Its growth is -25.5% [100 µM] (active).

Question: Which growth does the source give for `CCCC/C=C/[C@@H]1C[C@H]1CCO` here?
Answer: The growth was 96.1% (inactive).

Question: With `NS(=O)(=O)c1ccc(N2Cc3cc(Cl)ccc3OC3=C2C(=O)N(CC2CCCCC2)C3=O)cc1` as the molecule, how does the growth read?
Answer: The growth was -81.1% (active).

Question: Which growth does the source give for `Cc1sc2nc(NCc3ccccc3)[nH]c(=O)c2c1C` here?
Answer: Its growth is 23.7% (inactive).

Question: For `O=[N+]([O-])c1ccc(Oc2cccc(C(F)(F)F)c2)c([N+](=O)[O-])c1`, which growth is on record?
Answer: The growth was -8.95% (active).

Question: For `O=[N+]([O-])c1ccc(N/N=C\c2ccc(O)cc2O)nc1`, which growth is on record?
Answer: Its growth is 56% (inactive).

Question: With `O=C1C=CC2(O)OC/C(=C\c3ccccc3)C(O)=C2C1=O` (stereo not given) as the molecule, how does the growth read?
Answer: The growth was 10.3% (inactive).

Question: With `COc1ccc(-c2nnc(COc3ccc(Cl)cc3Cl)o2)cc1OC` as the molecule, how does the growth read?
Answer: Its growth is 71.9% (inactive).

Question: Which growth does the source give for `O=C1CSC(=O)N1Cc1cc2ccccc2nc1Cl` here?
Answer: Its growth is 97.8% (inactive).

Question: Which growth does the source give for `Cc1ccc(/C=C(\C#N)C(=O)Nc2ncc(Cc3cc(Cl)ccc3Cl)s2)o1` here?
Answer: The growth was 69.6% (inactive).

Question: For `Cc1ccc2c(c1)=C/C(=C\c1cc(-c3ccccc3)[nH]c1O)C(=O)N=2`, which growth is on record?
Answer: Its growth is 8.74% (active).

Question: Which growth does the source give for `COCCCOc1cc(C[C@@H](C[C@H](N)[C@@H](O)C[C@H](C(=O)NCC(C)(C)C(N)=O)C(C)C)C(C)C)ccc1OC` here?
Answer: Its growth is 101% (inactive).

Question: For `CCOC(=O)CC1CSC(Nc2ccccc2)=N1` (stereo not given), which growth is on record?
Answer: Its growth is 106% (inactive).

Question: For `CC(=O)CS(C)(=O)=O`, which growth is on record?
Answer: Its growth is 109% (inactive).

Question: How did the growth turn out when `Cn1ccc(=O)c(C(=O)Nc2nsc3ccc([N+](=O)[O-])cc23)c1` was run?
Answer: The growth was 87.1% (inactive).

Question: `CCN1C(=O)N(CC)C2C1NN=c1s/c(=C\c3ccccc3)c(=O)n12` (stereo not given) was tested. Which growth did it give?
Answer: The growth was 22.5% (inactive).

Question: With `COc1cc(/C=C/C(=O)c2ccc(Nc3nc(Nc4ccccc4)nc(Nc4ccc(Cl)cc4)n3)cc2)cc(OC)c1OC` as the molecule, how does the growth read?
Answer: The growth was 76.3% (inactive).

Question: With `COc1ccc2c(c1)C(c1c[nH]c3ccccc13)(c1c[nH]c3ccccc13)CCO2` as the molecule, how does the growth read?
Answer: Its growth is 35% (inactive).

Question: Which growth does the source give for `c1ccc(Sc2ncnc3ccccc23)cc1` here?
Answer: The growth was 50.3% (inactive).

Question: `O=C(N/N=C\c1ccc([N+](=O)[O-])cc1)c1ccc2nc(-c3ccc(Br)cc3)[nH]c2c1` was tested. Which growth did it give?
Answer: Its growth is -33% (active).

Question: Which growth does the source give for `CCc1ccc(/C=C/c2ccc(O)c3ncccc23)[n+](C)c1` here?
Answer: Its growth is 19.6% (inactive).

Question: How did the growth turn out when `Cc1noc(C)c1-c1ccc2nc(NC(=O)[C@H]3CCN(C#N)C3)cn2c1` was run?
Answer: The growth was 57.3% (inactive).

Question: For `CCNCC(C)(C)O`, which growth is on record?
Answer: The growth was 115% (inactive).

Question: Which growth does the source give for `CN1CCN(Cc2ccc(NC(=O)c3[nH]ncc3Nc3ccnc4ccnn34)cc2)CC1` here?
Answer: The growth was 65.6% (inactive).

Question: `COc1cccc(N=Nc2cccc(OC)c2)c1` was tested. Which growth did it give?
Answer: The growth was 87.2% (inactive).

Question: `CC1=C/C(=N\N=C2/C=C(C)CC(C)(C)C2)CC(C)(C)C1` was tested. Which growth did it give?
Answer: Its growth is 98.5% (inactive).

Question: `Cc1ccc2c(c1)C(=O)CCS2` was tested. Which growth did it give?
Answer: Its growth is 111% (inactive).

Question: How did the growth turn out when `N#CC1=C(N)Oc2c(ccc3ccccc23)C1c1cccs1` (stereo not given) was run?
Answer: Its growth is 26.5% (inactive).

Question: `Cn1cc(C(=O)NCCC(=N)N)cc1NC(=O)CN=C(N)N` was tested. Which growth did it give?
Answer: The growth was 96.7% (inactive).
